# Experimental data: PubChem BioAssay (NCI)
# About 83,000 compounds went through this panel and 20% of them were active in at least one assay; those are over-represented in the sample as a whole.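 Treatment: one concentration, 48 hours, 96-well format. Scoring: percent growth, with anything below 10 considered active.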 A number with no mark means an inactive call. Activity calls are given as the source filed them.
# Tests used:
# Experiment in all cases: NCI-60 one-dose screen, 48 h (100 = growth as untreated, 0 = no growth, -100 = all killed)
# Conditions in all cases: 10 µM unless noted
# HCT-15 colon = system: HCT-15 colon
# HT29 colon = system: HT29 colon
# SNB-75 CNS = system: SNB-75 CNS
# SNB-19 CNS = system: SNB-19 CNS
# U251 CNS = system: U251 CNS
# PC-3 prostate = system: PC-3 prostate
# SK-MEL-5 melanoma = system: SK-MEL-5 melanoma
# UACC-62 melanoma = system: UACC-62 melanoma
# LOX IMVI melanoma = system: LOX IMVI melanoma
# SK-MEL-28 melanoma = system: SK-MEL-28 melanoma
Structure (SMILES),growth (HCT-15 colon),growth (HT29 colon),growth (SNB-75 CNS),growth (SNB-19 CNS),growth (U251 CNS),growth (PC-3 prostate),growth (SK-MEL-5 melanoma),growth (UACC-62 melanoma),growth (LOX IMVI melanoma),growth (SK-MEL-28 melanoma)
CC(C)=CCC[C@](C)(O)[C@H]1CC[C@]2(C)[C@@H]1CC[C@@H]1[C@@]3(C)C/C(=C/c4ccco4)C(=O)C(C)(C)[C@@H]3CC[C@]12C,110%,111%,92.7%,103%,101%,97.4%,102%,91.7%,101%,102%
COc1cccc(/C=C2\COc3ccc(O)c(O)c3C2=O)c1,1.4% (active),8.58% (active),11.5%,35.4%,3% (active),-10.5% (active),40.4%,-6.3% (active),-82.3% (active),32.1%
COc1ccc(Cc2cnc(NC(=O)c3cc(C)oc3C)s2)cc1,26.9%,13.6%,-8.41% (active),38.7%,35.8%,39.3%,25.8%,27.1%,39.9%,54.3%
Oc1c(I)cc(I)cc1CNCc1ccccn1,26.8%,36.6%,75.6%,30.5%,15.6%,39.5%,37.3%,19.6%,30.2%,48.6%
CCC(C)(C)C(=O)O[C@H]1C[C@@H](C)C=C2C=C[C@H](C)[C@H](CC[C@@H]3CC(SCCN)CC(=O)O3)[C@H]21 (stereo not given in full),100%,75%,95.5%,93%,87.5%,44.3%,89.4%,84.3%,75.8%,102%
Cc1cn(-c2cc(NC(=O)c3cccc(C#Cc4cccc5[nH]nc(N)c45)c3)cc(C(F)(F)F)c2)cn1,25.8%,18.4%,48.1%,55.5%,43.7%,20.9%,34.5%,5.82% (active),7.02% (active),23.5%
C#CCNC(=O)[C@H](CC)[C@H]1CC[C@H](C)[C@H]([C@@H](C)[C@H](O)[C@H](C)C(=O)[C@H](CC)C2O[C@]3(C=CC(=O)[C@]4(CC[C@@](C)([C@H]5CC[C@](O)(CC)[C@H](C)O5)O4)O3)[C@H](C)C[C@@H]2C)O1 (stereo not given in full),28.8%,29.3%,-19.5% (active),42.1%,52.2%,21%,7.94% (active),41.3%,32.3%,58.6%
C=C1C(=O)O[C@H]2[C@H]1CC/C(COC(=O)C(=O)c1cn(C)c3ccc(Cl)cc13)=C\CC[C@@]1(C)O[C@@H]21,-62.8% (active),-71.3% (active),-98.3% (active),-75% (active),-95.3% (active),-70.5% (active),-100% (active),-82.5% (active),-84.5% (active),-64.6% (active)
COc1cc(-c2nccc3[nH]c(-c4ccc5cc[nH]c5c4)nc23)cc(OC)c1OC,-7.01% (active),-37.8% (active),18.9%,34.8%,-16.3% (active),-0.946% (active),-38.4% (active),27.4%,-67.5% (active),42.1%
CCOC(=O)C1=C(c2ccccc2)N=C2SC=C(c3ccc(Cl)cc3)N2C1c1ccc(Cl)cc1 (stereo not given),77.6%,83%,84.7%,82.8%,80.9%,41.3%,54.7%,66.4%,88.3%,95.8%
O=C(CSc1oc(-c2ccccc2)nc1S(=O)(=O)c1ccccc1)Nc1ccc(F)cc1,73.7%,91.7%,87.8%,93.5%,93.8%,52.7%,78.8%,66.4%,94%,98.4%
O=C(O)CCCN1C(=O)/C(=C/c2cn(-c3ccccc3)nc2-c2ccc([N+](=O)[O-])cc2)SC1=S,35.8%,87.1%,95.7%,48.9%,38.2%,56.4%,52.7%,47%,46.2%,49.4%
COCCOc1cc2ncnc(N3CCN(c4cc(S(C)(=O)=O)c(C)cc4Cl)CC3)c2cc1OCCOC,95.7%,94.4%,98.8%,96.8%,85.3%,81.5%,77%,94.2%,93.5%,107%
O=C1/C(=C/c2ccccc2Br)COc2ccc(O)cc21,40.7%,48.8%,89.3%,75%,46.1%,60.7%,94.6%,66.4%,18.8%,101%
Clc1ccc2c(NC3CCC(N4CCOCC4)CC3)ccnc2c1 (stereo not given),93.5%,84.7%,82.7%,79.3%,81.1%,62.3%,53.4%,77.4%,68.6%,97.3%
C=C1C(=O)O[C@H]2[C@H]1CC/C(COC(=O)NCc1ccc(Cn3c(=O)sn(CCCCC)c3=O)cc1)=C\CC[C@@]1(C)O[C@@H]21,16.8%,-33.4% (active),74.4%,85.9%,52%,46.4%,91.6%,46.5%,-11.6% (active),47%
CCOC(=O)c1nn(-c2ccc(S(N)(=O)=O)cc2)c2nc(C)cc(=O)n12,108%,109%,94.8%,98.8%,99%,101%,106%,99.6%,96.2%,119%
Cc1ccc(NC(=O)Cn2cc(CN3CCN(c4ccnc5cc(Cl)ccc45)CC3)nn2)cc1,84.7%,105%,70.7%,89.2%,89.4%,63.1%,77.7%,77.7%,82.4%,104%
O=S(=O)(Nc1ccc(Cl)c(C(F)(F)F)c1)c1ccc(-c2cnc(C3CC3)o2)cc1,22.5%,5.34% (active),-2.82% (active),18.3%,4.81% (active),4.35% (active),18.6%,-10.2% (active),32.9%,19.4%
O=c1c2ccccc2n2cnc3ccc(Cl)c1c32,66.4%,73.4%,100%,83.8%,78.4%,85.2%,77%,64.6%,62.8%,92.2%
Cc1nc2sc(C(=O)Nc3cccc(Br)c3)c(N)c2cc1C(O)c1ccccc1 (stereo not given),21%,18.1%,55.4%,33.8%,11.1%,30.2%,17.9%,26.2%,48%,61.9%
Clc1ccc2c(c1)C(c1c[nH]c3ccccc13)(c1c[nH]c3ccccc13)CCO2,87.1%,-46.2% (active),68.4%,97.4%,46.8%,35.3%,83.8%,57%,79.4%,95.3%
CC1CCc2c(C(=O)Nc3ncc(Cc4cccc([N+](=O)[O-])c4)s3)csc2C1 (stereo not given),26.2%,14.9%,-14.6% (active),31.8%,26.9%,35.7%,21.1%,13.9%,20%,60.7%
CCN(CC)Cc1cc(C=C2C(=O)NC(=S)NC2=O)cc(OC)c1O,105%,108%,99.1%,98.6%,98.6%,102%,106%,96.5%,105%,107%
O=S(=O)(NCCCNc1nccc(-c2c(-c3ccc(F)c(O)c3)nc3occn23)n1)c1ccc(Cl)cc1,73.2%,54.4%,95.6%,97%,94%,56.8%,33.2%,11.7%,36.2%,30%
O=C(CSc1nc2sc3c(c2c(=O)n1-c1ccccc1)CCCCC3)N/N=C/c1cccc([N+](=O)[O-])c1,53.8%,32.3%,6.05% (active),83.6%,49.1%,38.5%,67.6%,65.9%,76.5%,74%
